Measurements published in PubChem BioAssay (EPA / NIEHS).
Results filed as inconclusive are left out. Calls of active or inactive are those of the source. Rule for the calls, unless noted: active = hit-call score of the fitted dose curve at least 0.9, where 1 is the maximum; inactive = score below 0.9.

How the values were obtained:
[1] = CCTE_Shafer_MEA_dev_firing_rate_mean: CCTE's Neural Network Formation Assay for Mean Firing Rate, Shafer Lab (AID 2284031);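 note: AUC of well mean spike rate recorded on DIV 5 7 9 and 12; curve fitted for loss of firing so AC50 reflects decreased mean firing rate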
How it was run: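 Extracellular spike frequency, AUC over DIV 5–12 recordings, in rat cortical neuron MEA cultures dosed from plating; loss direction vs DMSO.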

[2] = CCTE_Shafer_MEA_dev_active_electrodes_number: CCTE's Neural Network Formation Assay for Number of Active Electrodes, Shafer Lab (AID 2284040; active = hit-call score of the fitted dose curve at least 0.9, where 1 is the maximum;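 note: potency for loss of active electrodes versus DMSO so lower counts are hits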)
How it was run: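 Developing rat cortical networks on MEAs, exposed DIV 0–12. Value is the AUC of active-electrode counts (≥5 spikes/min) from days 5, 7, 9, 12, relative to DMSO.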

[3] = CCTE_Shafer_MEA_dev_burst_rate: CCTE's Neural Network Formation Assay for Burst Rate, Shafer Lab (AID 2284042);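 note: potency for loss of burst rate below DMSO control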
How it was run: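 Developmental network assay measuring how 12-day exposure of rat cortical neuron cultures alters bursting on extracellular MEA recordings. Values are AUC of well-mean burst rate across four recording days, relative to DMSO vehicle.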

[4] = CCTE_Shafer_MEA_dev_bursting_electrodes_number: CCTE's Neural Network Formation Assay for Number of Bursting Electrodes, Shafer Lab (AID 2284043; active = hit-call score of the fitted dose curve at least 0.9, where 1 is the maximum;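 note: potency is for loss of bursting electrodes relative to DMSO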)
How it was run: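 Number of electrodes reaching ≥1 burst every 2 min was recorded at DIV 5, 7, 9 and 12 and collapsed as trapezoidal area under the curve. Cultures were rat cortical neurons on MEA plates, dosed continuously from plating with medium and treatment refreshed on DIV 5 and 9.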

[5] = CCTE_Shafer_MEA_dev_burst_duration_mean: CCTE's Neural Network Formation Assay for Mean Burst Duration, Shafer Lab (AID 2284045);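 note: curve fitted for loss meaning shorter burst duration than DMSO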
How it was run: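 Mean single-electrode burst duration (first to last spike), averaged over bursting electrodes per well, then integrated as area-under-curve across recordings at days 5, 7, 9 and 12. Rat cortical cultures on MEAs, compound present from plating, refreshed at feeds.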

[6] = CCTE_Shafer_MEA_dev_inter_network_spike_interval_mean: CCTE's Neural Network Formation Assay for Mean Inter-network Spike Interval, Shafer Lab (AID 2284047)
How it was run: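 Compound was given at plating to primary rat cortical neurons and renewed with full medium changes on DIV 5 and 9. Extracellular activity was recorded on days 5, 7, 9, 12; AUC values were fitted for loss relative to DMSO control.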

[7] = CCTE_Shafer_MEA_dev_network_spike_number: CCTE's Neural Network Formation Assay for Number of Network Spikes, Shafer Lab (AID 2284048);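 note: synchronized bursts across electrodes counted on days 5 7 9 12 and integrated as AUC; fit as a loss of signal meaning fewer network spikes than DMSO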
How it was run: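 Number of network spikes (coordinated firing across electrodes) recorded on days 5, 7, 9 and 12 and summarised as area under the curve. Rat cortical cultures on MEA, continuous compound exposure with full medium/treatment exchange at DIV 5 and 9.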

[8] = CCTE_Shafer_MEA_dev_network_spike_peak: CCTE's Neural Network Formation Assay for Mean Number of Electrodes in Network Spike, Shafer Lab (AID 2284049);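 note: fitted for loss of signal meaning fewer electrodes in network spikes than DMSO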
How it was run: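 Rat cortical primary culture, 1.5 x 10^5 cells/well, 48-well MEA (16 electrodes/well). Dosing day 0 through DIV 12, full media/compound exchange DIV 5, 9. AxIS adaptive spike detection; AUC over days 5/7/9/12; loss-of-signal vs DMSO.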

[9] = CCTE_Shafer_MEA_dev_spike_duration_mean: CCTE's Neural Network Formation Assay for Mean Spike Duration, Shafer Lab (AID 2284051);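 note: mean network spike duration pooled as area under curve over DIV 5 to 12 recordings; potency for a decrease in mean network spike duration versus DMSO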
How it was run: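 With DMSO as baseline, loss of mean network spike duration was scored from extracellular recordings of rat cortical neurons on MEA plates. Exposure spanned plating to DIV 12; the four recording days were collapsed into one AUC value.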

[10] = CCTE_Shafer_MEA_dev_network_spike_duration_std: CCTE's Neural Network Formation Assay for Standard Deviation of Network Spike Duration, Shafer Lab (AID 2284052);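 note: hits are decreases in network spike duration SD versus DMSO vehicle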
How it was run: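 Developing networks of rat cortical neurons were exposed over twelve days in vitro on 48-well MEA plates. Trapezoidal AUC of recordings (DIV 5–12) was analysed for signal loss relative to DMSO vehicle.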

[11] = CCTE_Shafer_MEA_dev_per_network_spike_spike_number_mean: CCTE's Neural Network Formation Assay for Mean Number of Spikes in a Network Spike, Shafer Lab (AID 2284053);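 note: fitted as decrease in spikes per network spike relative to DMSO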
How it was run: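 First, rat cortical cells (1.5 x 10^5/well) were seeded onto MEA wells; second, dosing began at plating and was refreshed on DIV 5 and 9; finally, network-spike spike counts across DIV 5–12 were summarized as AUC.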

[12] = CCTE_Shafer_MEA_dev_per_network_spike_spike_percent: CCTE's Neural Network Formation Assay for Percent of Spikes in a Network Spike, Shafer Lab (AID 2284054)
How it was run: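 Metric: fraction of spikes falling in a 0.05 s window at network-spike peaks. Recordings were made on days 5, 7, 9 and 12 and collapsed by trapezoidal AUC. Cultures were rat cortical neurons on MEA plates, dosed continuously from plating, re-dosed at media changes.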

[13] = CCTE_Shafer_MEA_dev_LDH: CCTE's Lactate Dehydrogenase Assay for Cytotoxicity in the Neural Network Formation Assay, Shafer Lab (AID 2284068; active = hit-call score of the fitted dose curve at least 0.9, where 1 is the maximum;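 note: exposure for twelve days from plating with re-dosing on DIV 5 and 9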)
How it was run: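 Developing rat cortical networks on MEA plates are exposed to compound for 12 days from plating. LDH activity is measured spectrophotometrically, with DMSO as baseline.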

[14] = CCTE_Shafer_MEA_dev_AB: CCTE's Alamar Blue Assay for Cytotoxicity in the Neural Network Formation Assay, Shafer Lab (AID 2284083; active = hit-call score of the fitted dose curve at least 0.9, where 1 is the maximum;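 note: resazurin reduction fluorescence as viability of cultured neurons; twelve days of exposure from plating with re-dosing on DIV 5 and 9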)
How it was run: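 Cytotoxicity companion to the developmental MEA: primary rat cortical neurons, 12-day exposure starting day 0, compound refreshed DIV 5 and 9; resazurin fluorescence, fitted against DMSO vehicle.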

[15] = CCTE_Shafer_MEA_dev_mutual_information_norm: CCTE's Neural Network Formation Assay for Mutual Information Normalization, Shafer Lab (AID 2284091);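 note: mutual information between electrodes summarised as area under curve across four recording days; potency is for a decrease in mutual information relative to DMSO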
How it was run: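 Shared information across electrodes, tracked on days 5, 7, 9 and 12 of network development and collapsed as trapezoidal area under the curve. Rat cortical cultures were treated continuously from plating, with treatment renewed at feeds on DIV 5 and 9; DMSO baseline, negative-direction fit.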

[16] = CCTE_Shafer_MEA_dev_correlation_coefficient_mean: CCTE's Neural Network Formation Assay for Mean Correlation Coefficient, Shafer Lab (AID 2284093);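 note: well mean pairwise spike train correlation integrated as AUC over recording days 5 to 12; potency fitted for loss of correlation relative to DMSO vehicle wells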
How it was run: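 Extracellular firing from rat cortical networks on 48-well MEAs, DMSO-referenced, negative fitting direction. Compound present from plating to DIV12; mean pairwise correlation per well integrated over DIV5–12 recordings by trapezoidal AUC.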

[17] = CCTE_Mundy_HCI_Cortical_Synap_Neur_Matur_NeuriteSpotCountPerNeuriteLength: CCTE's Synaptogenesis and Neurite Maturation Assay in rat cortical cells for Neurite Spot Count per Neurite Length, Mundy Lab (AID 2284210)
How it was run: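 Synaptophysin spots per unit neurite length, measured by automated imaging of MAP2/synaptophysin/Hoechst-stained neurons. Cultures from rat cortex received chemical at DIV 7 with media change through DIV 12; glial growth arrested by AraC at DIV 5; DMSO baseline.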

[18] = CCTE_Mundy_HCI_Cortical_NOG_NeuriteLength: CCTE's Neurite Outgrowth Assay in rat cortical cells for Neurite Length, Mundy Lab (AID 2284213);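 note: neurites imaged about 48 to 50 h after chemical exposure began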
How it was run: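 First, rat primary cortical cells were plated and, 2 h later, given test chemical as a 1/10 dilution. Finally, βIII-tubulin immunostaining enabled automated imaging of neurite length.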

[19] = CCTE_Mundy_HCI_Cortical_Synap_Neur_Matur_NeuriteLength: CCTE's Synaptogenesis and Neurite Maturation Assay in rat cortical cells for Neurite Length, Mundy Lab (AID 2284214)
How it was run: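 DMSO-normalised neurite length, from high-content imaging of anti-MAP2-stained rat cortical cells fixed at DIV 12. Glia were suppressed with AraC (DIV 5) before chemical exposure from DIV 7.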

[20] = CCTE_Mundy_HCI_Cortical_Synap_Neur_Matur_SynapseCount: CCTE's Synaptogenesis and Neurite Maturation Assay in rat cortical cells for Synapse Count, Mundy Lab (AID 2284218)
How it was run: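 Endpoint: synapses/neuron by HCI (synaptophysin puncta on MAP2-labelled neurites, Hoechst nuclei). Rat primary cortical cells, AraC DIV 5, dosed DIV 7, fixed DIV 12; DMSO negative control.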

[21] = CCTE_Mundy_HCI_hN2_NOG_NeuriteCount: CCTE's Neurite Outgrowth Assay in human hN2 cells for Neurite Count, Mundy Lab (AID 2284219; active = hit-call score of the fitted dose curve at least 0.9, where 1 is the maximum)
How it was run: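 In this morphology assay, hNP1-derived neurons received test chemical 2 h post-plating and were fixed two days later in warm paraformaldehyde/sucrose containing Hoechst 33342. Neurites, labelled by rabbit anti-βIII-tubulin (1:800) and Alexa Fluor-488 (1:500), were counted automatically.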

[22] = CCTE_Mundy_HCI_hN2_NOG_NeuronCount: CCTE's Neurite Outgrowth Assay in human hN2 cells for Neuron Count, Mundy Lab (AID 2284221; active = hit-call score of the fitted dose curve at least 0.9, where 1 is the maximum)
How it was run: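 Read-out is the number of betaIII-tubulin-positive neurons imaged by automated high-content analysis, with DMSO as negative control.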

[23] = CCTE_Mundy_HCI_Cortical_Synap_Neur_Matur_CellBodySpotCount: CCTE's Synaptogenesis and Neurite Maturation Assay in rat cortical cells for Cell Body Spot Count, Mundy Lab (AID 2284223)
How it was run: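 Rat cortical neurons; AraC @ DIV 5; dose + media change DIV 7; fix DIV 12; anti-MAP2/anti-synaptophysin IF, Hoechst; HCI count of soma synaptophysin puncta/neuron; DMSO = negative control.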

[24] = CCTE_Mundy_HCI_Cortical_NOG_NeuronCount: CCTE's Neurite Outgrowth Assay in rat cortical cells for Neuron Count, Mundy Lab (AID 2284236; active = hit-call score of the fitted dose curve at least 0.9, where 1 is the maximum;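 note: neurons counted by imaging betaIII-tubulin and Hoechst stained cortical cells; cells exposed to compound for about 48 hours before fixation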)
How it was run: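 Read-out: neuron number by high-content imaging of betaIII-tubulin (Alexa Fluor-488) and Hoechst-labelled rat primary cortical cells.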

[25] = CCTE_Mundy_HCI_hNP1_Casp3_7: CCTE's Caspase-Glo 3/7 Assay in human neuroprogenitor cells for Apoptosis, Mundy Lab (AID 2284240)
How it was run: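 Apoptosis is scored by activated caspase-3/7 luminescence in WA09-derived neural progenitor cells, measured 26.5 h after chemical dosing. Values represent gain of signal relative to DMSO vehicle.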

[26] = CCTE_Mundy_HCI_Cortical_Synap_Neur_Matur_NeuronCount: CCTE's Synaptogenesis and Neurite Maturation Assay in rat cortical cells for Neuron Count, Mundy Lab (AID 2284242; active = hit-call score of the fitted dose curve at least 0.9, where 1 is the maximum;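 note: hits reduce neuron count versus DMSO baseline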)
How it was run: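 Measured at DIV 12: fluorescently labelled neurons (Hoechst nuclei, MAP2) in rat primary cortical cultures, counted by high-content imaging. AraC suppressed glia from DIV 5; DMSO served as negative control.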

Measured: AC50

[CH3][Sn]([CH3])[CH3]
inactive: [6] | [17] | [21] | [22] | [23] | [24]
active: [1] 571 nM | [2] 212 nM | [3] 559 nM | [4] 245 nM | [5] 992 nM | [7] 94.4 nM | [8] 224 nM | [9] 151 nM | [10] 77.3 nM | [11] 222 nM | [12] 221 nM | [13] 174 nM | [14] 1580 nM | [15] 221 nM | [16] 222 nM | [18] 1780 nM | [19] 2410 nM | [20] 1790 nM | [25] 5000 nM | [26] 1670 nM
